The record followed here is PubChem BioAssay AID2315 (National Center for Advancing Translational Sciences (NCATS), 2010).

About 27,000 (9.3%) of roughly 290,000 compounds were called active. The full list was thinned out, with actives kept by preference. Unmarked numbers belong to inactive results. Cut-off read from the data, not from the text of the source: active = inhibition mostly above about 28% (no sharp cut-off); inactive = mostly below about 43%. Where a SMILES comes first, the peptide text is derived from it. The star is where a group is joined. OPac = O=C(CO*)c1ccccc1; Bz = O=C(c1ccccc1)*

The nature of the assay: A qHTS for Small Molecule Inhibitors of Shiga Toxin. Note: 0% is about no effect. Conditions: Vero cells, Shiga toxin protein synthesis inhibition reporter; at 38.7 µM, hits give high values. For orientation: Quantitative high-throughput screening tests each substance at several concentrations.
In general, inhibition refers to the change of the read-out against control, counted positive when it falls. Take `CC(Cc1cccs1)NC(=O)NC1CCCCC1` (stereo not drawn): the inhibition is 35.2%.
Next, `COc1ccc(/C=C2\SC(=S)N(CCC(=O)Nc3ccccn3)C2=O)cc1OC`: -13.3%.
Next, `CC(C)=CCCC1(C)C=Cc2c(ccc3c2[nH]c2cc(O)c(C)cc23)O1` (stereo not drawn): 23.1%; `Clc1ccc(-c2csc(-c3ccncc3)n2)cc1`: 78.2% (active).
Take `O=C(Nc1cccc2ncccc12)c1ccc(-c2ccc(Cl)cc2Cl)o1`: the inhibition was -17.2%.
On to `Cc1ccc(NC(=O)OCc2cncs2)cc1`, for which the inhibition is 70.8% (active).
Next, `O=C(CNC(=O)c1ccccc1)NCC(=O)OCC(=O)c1ccccc1` (Bz-Gly-Gly-OPac): -5.66%; `Cc1cccc(N(C(=O)Cn2nnc(-c3ccc(C)o3)n2)C(C(=O)NC2CCCC2)c2ccncc2)c1` (stereo not drawn): -3.72%.
As to `O=C1c2ccccc2C(=O)N1c1cccc2ccccc12`, the inhibition is 25.6%.
For `Cc1ccc2nc(-c3ccncc3)cc(C(=O)Nc3ccncc3)c2c1`, the inhibition is 11.4%.
Take `O=C(Nc1cccc([N+](=O)[O-])c1)c1ccc2c(c1)OCO2`: the inhibition was 58.7% (active).
Take `COc1ccc(SC[C@H](Cc2ccccc2)N2CCN(CCc3ccccc3)CCC2=O)cc1`: the inhibition is -7.36%.
Under `O=C(CCC1CCCN(C(=O)Cc2ccc(F)cc2)C1)N1CCN(c2ccccn2)CC1` (stereo not drawn) stands -2.14%; under `COc1cc(C(=O)N/C(=C\c2cn(C)c3ccccc23)C(=O)N2CCOCC2)cc(OC)c1OC`, -2.55%.
Turning to `Cc1ccc(NC(=O)CSc2cccc3cccnc23)c(C)c1`, the inhibition was 21.1%.
Next, `Cc1cc(C)nc(N/N=C/c2c(CO)cnc(C)c2O)n1`: 3.16%; `CS(=O)(=O)c1ccc(Cl)c(NC(=O)Nc2ccccc2)c1`: 38.5%.
In the case of `Cc1ccc(S(=O)(=O)N2CCC(C)CC2)cc1C(=O)NCc1ccccn1`, the inhibition is 5.07%.
Next, `O=C(CNC(=O)[C@@H]1Cc2ccccc2CN1)NC1CCCCC1`: -13.1%.
Take `COc1ccccc1OCc1nnc(SCC(N)=O)n1-c1ccccc1`: the inhibition was 7.34%.
For the compound `Cc1cc(C(=O)N/N=C\C(Br)=C\c2ccccc2)c(C)o1`, the inhibition is 54.6%.
Consider `O=C(N/N=C/C=C/c1ccco1)c1cccs1`, for which the inhibition is 104% (active).
With `COc1ccc(CCn2c(=N)c(C(=O)NCC3CCCO3)cc3c(=O)n4cccc(C)c4nc32)cc1OC` (stereo not drawn), the inhibition was 2.54%.
Consider `CCn1c(=S)sc2c(=O)n(CC(=O)Nc3cccc(Br)c3)c(C)nc21`, for which the inhibition is 13.8%.
For the compound `CCNC(=O)N1CCCC(C(=O)c2ccc(-c3ccccc3)cc2)C1` (stereo not drawn), the inhibition was 36.1% (active).
Next, `CCC(=O)NC(=S)Nc1ccc(NC(=O)c2ccco2)c(Cl)c1`: 46.1%.
As for `CC1CCCN(CC(=O)Nc2cc(Cl)ccc2Oc2ccccc2)C1` (stereo not drawn), the inhibition was 0.789%.
Next, `CCC(NC(=O)c1cc(COc2ccc(F)c(F)c2)on1)c1ccncc1` (stereo not drawn): 52.5% (active); `COc1ccccc1-c1nnc(SCC(=O)Nc2cc(C)on2)o1`: 18.4%.
Next, `CC(=O)Nc1ccc(/C=C/C(=O)c2ccccc2)cc1`: 58.1% (active); `O=C(NCc1ccccc1Cl)C1CCCN1S(=O)(=O)c1ccc(F)cc1` (stereo not drawn): -12.5%; `Cc1cc(C)cc(N(CC(=O)N2CC=C(c3ccccc3)CC2)S(=O)(=O)c2c(C)noc2C)c1`: -8.45%.
In the case of `O=C(O)c1cc(S(=O)(=O)N(Cc2ccccc2)c2cccc(C(F)(F)F)c2)ccc1Cl`, the inhibition is -2.31%.
Take `O=C(CN1CCN(c2ccccn2)CC1)Nc1ccc(Br)cc1`: the inhibition is -9.75%.
On to `Cc1ccc(NC(=O)/C(=C\c2ccccc2)NC(=O)c2ccco2)cc1`, for which the inhibition was 15.6%.
Next, `O=C(O)c1ccc(-n2nc(-c3ccccc3)c3ccccc3c2=O)cc1`: 17.9%; `O=C(NCc1ccccc1Cl)c1ccc2c(=O)n(CC3CCCO3)c(=S)[nH]c2c1` (stereo not drawn): 28.6%; `Cc1cc(S(=O)(=O)N2CCOCC2)ccc1OCC(=O)N1CCOCC1`: 26.1%.
Regarding `COC(=O)c1sc(N2CCN(Cc3ccccc3)CC2)nc1N`, the inhibition is -8.35%.
For `COCC1CCN(C(=O)C2CCC(=O)N(Cc3cccc(C(F)(F)F)c3)C2)CC1` (stereo not drawn), the inhibition was 38.4% (active).
Next, `CC1CCN(C(=O)/C(=C\c2ccccc2F)NC(=O)c2ccccc2)CC1`: -2.65%; `Cc1ccc(NC(=O)CCC(=O)c2ccc(Br)cc2)cc1`: -4.63%.
Next, `CC(C)=N/N=C1/NC(=O)C(Cc2ccccc2)S1` (stereo not drawn): -7.41%; `CSCC[C@H](NC(=O)N1CCn2c1nc1ccccc12)C(=O)NCc1ccc2c(c1)OCO2`: -0.771%; `O=C(O)c1ccc(/C=C2\SC(=S)N(NC(=O)c3ccc(Br)cc3)C2=O)cc1`: -9.68%.
Next, `CC(=O)Nc1ccc(CC#N)cc1`: -1.48%.
For the compound `Cc1cc(NC(=O)CSc2nnc(-c3ccc(Cl)s3)o2)no1`, the inhibition is 20.2%.
Next, `COC(=O)CSc1nnc(NC(=O)CCc2ccccc2)s1`: 10.7%.
On to `O=C(NCCC1=CCCCC1)c1ccc(Cl)c([N+](=O)[O-])c1`, for which the inhibition was 78.7% (active).
Consider `O=C(/C=C/c1ccc2c(c1)OCO2)NCc1cn2cc(Cl)ccc2n1`, for which the inhibition is 21.3%.
Next, `COc1ccc(CCN(C(=O)COc2ccccc2)c2nc(-c3ccccc3)cs2)cc1OC`: -8.73%; `NS(=O)(=O)c1ccc(NC(=S)NNC(=O)c2cccs2)cc1`: 107% (active); `N#Cc1ccccc1S(=O)(=O)N1CCN(C(=O)c2cc(-c3ccccc3)nn2-c2ccccc2)CC1`: 15.4%.
Next, `O=C(Nc1cccnc1Cl)c1cc(-c2cccc(Cl)c2)on1`: -1.68%; `O=C(Nc1ccccc1N1CCCCC1)c1ccc2nccnc2c1`: -14.9%; `O=C(NCCc1ccc(F)cc1)c1n[nH]c2ccccc12`: 69.4% (active).
Under `O=C(NCCc1ccc(Cl)cc1Cl)c1cc([N+](=O)[O-])c[nH]c1=O` stands -2.76%.
Consider `CC12CCC(C(=O)N(NC(=O)c3ccccc3O)C1=O)C2(C)C` (stereo not drawn), for which the inhibition was 10.2%.
Next, `Cc1cc(C)n2nc(CNS(=O)(=O)c3c(F)c(F)c(F)c(F)c3F)nc2n1`: 9.24%; `CCOc1ccc(OCC)c(NC(=O)CCS(=O)(=O)c2ccc(C)cc2)c1`: -3.57%; `Cc1cc(C)cc(Oc2c(C(F)(F)F)oc3cc(OCC(=O)O)ccc3c2=O)c1`: -4.45%.
Turning to `Cc1nc2ccccc2c(=O)n1NC(=O)c1ccc(Cl)c([N+](=O)[O-])c1`, the inhibition was -9.41%.
On to `CCc1nnc(NC(=O)/C=C/c2ccc(C)o2)s1`, for which the inhibition is 26.8%.
Under `COc1cc2c(cc1OC)C(C(=O)Nc1cc(C)c(OC)c(C)c1)CC(=O)N2` (stereo not drawn) stands 7.56%.
Next, `CCN(CC)c1ccc(/C=N/NC(=O)CNC(=O)c2cccs2)cc1`: 42.1% (active); `CCCOC(=O)Nc1sc2c(c1C(=O)OCC)CCC2`: -17.5%.
Under `O=C(NCCN1CCOCC1)c1c(F)c(F)c(F)c(F)c1F` stands 33.6%.
Regarding `COc1ccc(C(=O)Nc2ccccc2C(=O)N2CCN(c3ccccc3)CC2)cc1`, the inhibition was -6.97%.
As for `O=C(Nc1cccc(F)c1)[C@@H]1CCCN1`, the inhibition was 3.23%.
Under `COc1cc(NC(=O)C2CCN(c3cnccn3)CC2)cc(OC)c1` stands -1.63%; under `O=C(CCc1nnc2ccc(NCc3ccccc3Cl)nn12)NCC1CCN(C2CCCC2)C1` (stereo not drawn), 8.94%.
Next, `COc1ccccc1N1CCN(C(=O)c2cc(-c3ccc(Cl)c(Cl)c3)on2)CC1`: 0.847%; `O=C(Nc1ccncc1)c1c(F)cccc1F`: -10.9%.
Next, `C=CCNC(=S)N/N=C/c1ccc(C)s1`: 39.3% (active).
Turning to `Oc1ccc(-c2csc(Nc3cccnc3)n2)cc1`, the inhibition is 121% (active).
Next, `CCOc1ccc(S(=O)(=O)NCCCn2ccnc2)cc1NC(C)=O`: -15.3%; `O=C(N/N=C/c1ccc(O)c2ccccc12)c1cccnc1`: 24.3%.
Next, `COc1cccc(CC(=O)Nc2nc(-c3ccc(OC)c(OC)c3)cs2)c1`: 17.3%; `Cn1c(CO)cnc1SCc1ccccc1`: 65.8% (active).
Under `Cn1nnc(NC(=O)CSc2ncn[nH]2)n1` stands -18.1%.
Take `Cc1ccc(C(=O)CSc2nc3ccccc3c(=O)n2N)o1`: the inhibition was 77.2%.
Under `COc1ccc(C(=O)NNC(=O)c2cnccn2)cc1[N+](=O)[O-]` stands -6.53%; under `Cc1c(C(=O)N2CCOCC2)[nH]c2ccc(OCc3ccccc3)cc12`, 5.47%; under `O=C(CN1C(=O)c2cccnc2Oc2ccc(Cl)cc21)NCCc1ccccc1`, 3.75%.
As for `Cc1nc(-c2ccccc2)sc1-c1nc(-c2ccccc2)ncc1S(=O)(=O)c1ccccc1`, the inhibition was -10.1%.
Regarding `COc1ccc(NS(=O)(=O)c2ccc3oc(SCC(N)=O)nc3c2)cc1`, the inhibition was -13.2%.
Under `COc1ccc(C)cc1NC(=S)N1CCOCC1` stands -10.3%; under `Cc1cc(C)cc(NC(=O)CCN2C(=O)c3ccccc3C2=O)c1`, -3.25%; under `COc1ccc(CCNC(=O)CCc2cn(C)c3ccccc23)c(OC)c1`, -3.65%.
Next, `CC(=O)Nc1ccc(NC(=O)COc2ccc(-c3ccccc3)cc2)cc1`: 10.7%; `O=C(O)CC(c1ccccc1F)N1Cc2ccccc2C1=O` (stereo not drawn): -12%.
Under `Cc1ccc(NC(=O)Nc2cccnc2)cc1` stands 29% (active); under `CC(=O)c1sc(NC(=O)CCCOc2ccccc2C)nc1C`, -15.8%.
